The results in this text go back to ChEMBL document CHEMBL1961873, “Compounds: GSK PKIS; Assays: Nanosyn kinase panel” (2012).

Experiment [1] has as its target 5'-AMP-activated protein kinase catalytic subunit alpha-2 (Homo sapiens) (UniProt P54646). Particulars: at 1 µM.
For experiment [2], the target named is T1, NUAK family SNF1-like kinase 1 (Homo sapiens) (UniProt O60285).
T1 sequence (whole entry): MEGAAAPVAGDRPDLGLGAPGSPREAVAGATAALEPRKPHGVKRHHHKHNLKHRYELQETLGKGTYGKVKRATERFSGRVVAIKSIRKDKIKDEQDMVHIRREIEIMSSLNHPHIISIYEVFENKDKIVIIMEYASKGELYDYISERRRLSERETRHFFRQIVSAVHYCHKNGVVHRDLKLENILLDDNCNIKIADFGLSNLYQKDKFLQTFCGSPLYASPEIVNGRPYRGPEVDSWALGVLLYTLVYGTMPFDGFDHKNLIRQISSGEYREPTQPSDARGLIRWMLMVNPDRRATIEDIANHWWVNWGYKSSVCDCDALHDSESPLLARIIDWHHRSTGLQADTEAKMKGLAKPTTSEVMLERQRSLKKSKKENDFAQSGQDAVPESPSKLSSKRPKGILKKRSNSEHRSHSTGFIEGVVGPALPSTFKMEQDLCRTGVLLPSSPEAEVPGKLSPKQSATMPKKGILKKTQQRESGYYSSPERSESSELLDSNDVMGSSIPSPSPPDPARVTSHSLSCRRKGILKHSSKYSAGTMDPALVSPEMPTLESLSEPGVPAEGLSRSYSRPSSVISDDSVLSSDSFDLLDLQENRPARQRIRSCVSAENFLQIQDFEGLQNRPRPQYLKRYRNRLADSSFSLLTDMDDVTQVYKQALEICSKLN
The note with it: at 0.1 µM.

Experiment [3] has as its target T1, NUAK family SNF1-like kinase 1 (Homo sapiens). Particulars: at 1 µM.
In experiment [4] the target is T2, Serine/threonine-protein kinase BRSK1 (Homo sapiens) (UniProt Q8TDC3).
T2 sequence (whole entry): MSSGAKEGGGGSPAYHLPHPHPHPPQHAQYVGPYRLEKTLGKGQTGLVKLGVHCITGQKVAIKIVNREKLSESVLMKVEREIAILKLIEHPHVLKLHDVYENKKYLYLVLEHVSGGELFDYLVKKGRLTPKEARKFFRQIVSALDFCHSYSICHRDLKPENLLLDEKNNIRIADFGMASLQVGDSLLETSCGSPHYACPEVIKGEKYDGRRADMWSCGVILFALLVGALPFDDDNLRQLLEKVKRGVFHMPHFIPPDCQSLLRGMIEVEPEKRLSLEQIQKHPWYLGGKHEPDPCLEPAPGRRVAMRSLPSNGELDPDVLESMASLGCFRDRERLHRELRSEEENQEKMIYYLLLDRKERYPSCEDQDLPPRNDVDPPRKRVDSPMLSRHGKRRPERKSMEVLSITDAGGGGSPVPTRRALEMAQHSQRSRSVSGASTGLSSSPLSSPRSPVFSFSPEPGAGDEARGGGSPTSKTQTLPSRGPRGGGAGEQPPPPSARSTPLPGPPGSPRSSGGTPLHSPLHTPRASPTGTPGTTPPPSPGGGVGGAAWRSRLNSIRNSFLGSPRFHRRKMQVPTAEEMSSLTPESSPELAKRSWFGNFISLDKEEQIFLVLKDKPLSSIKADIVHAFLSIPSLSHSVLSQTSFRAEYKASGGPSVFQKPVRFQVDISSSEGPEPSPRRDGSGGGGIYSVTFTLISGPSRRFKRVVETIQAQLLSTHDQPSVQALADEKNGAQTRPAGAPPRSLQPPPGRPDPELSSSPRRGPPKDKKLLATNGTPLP
Particulars: at 0.1 µM.

Experiment [5] has as its target T2, Serine/threonine-protein kinase BRSK1 (Homo sapiens). Particulars: at 1 µM.
Experiment [6] has as its target T3, Serine/threonine-protein kinase BRSK2 (Homo sapiens) (UniProt Q8IWQ3).
T3 sequence (whole entry): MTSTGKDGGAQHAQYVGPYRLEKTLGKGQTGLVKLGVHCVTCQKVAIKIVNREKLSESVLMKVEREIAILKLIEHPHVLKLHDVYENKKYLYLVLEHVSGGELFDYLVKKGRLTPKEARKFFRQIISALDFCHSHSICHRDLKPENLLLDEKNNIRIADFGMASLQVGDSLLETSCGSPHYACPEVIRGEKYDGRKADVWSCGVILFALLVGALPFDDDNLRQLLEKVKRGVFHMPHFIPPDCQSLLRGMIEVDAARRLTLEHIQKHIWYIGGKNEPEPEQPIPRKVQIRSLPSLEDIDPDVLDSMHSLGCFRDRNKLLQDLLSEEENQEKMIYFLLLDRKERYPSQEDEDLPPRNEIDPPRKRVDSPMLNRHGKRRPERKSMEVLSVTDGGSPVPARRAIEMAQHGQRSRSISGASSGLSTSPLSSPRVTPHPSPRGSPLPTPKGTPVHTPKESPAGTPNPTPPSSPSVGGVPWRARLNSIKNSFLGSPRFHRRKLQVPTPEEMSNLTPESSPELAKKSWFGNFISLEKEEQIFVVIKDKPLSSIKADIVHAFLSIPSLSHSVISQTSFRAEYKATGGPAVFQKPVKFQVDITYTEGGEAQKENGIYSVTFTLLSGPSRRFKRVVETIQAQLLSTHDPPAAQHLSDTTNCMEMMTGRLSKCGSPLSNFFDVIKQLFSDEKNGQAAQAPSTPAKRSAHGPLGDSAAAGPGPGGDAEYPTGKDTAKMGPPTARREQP
The note with it: at 0.1 µM.

For experiment [7], the target named is T3, Serine/threonine-protein kinase BRSK2 (Homo sapiens). Particulars: at 1 µM.
Experiment [8] addresses Calcium/calmodulin-dependent protein kinase type 1D (Homo sapiens) (UniProt Q8IU85). The note with it: at 0.1 µM.
Experiment [9] has the same target. Particulars: at 1 µM.
The target in experiment [10] is Calcium/calmodulin-dependent protein kinase type II subunit alpha (Homo sapiens) (UniProt Q9UQM7). The note with it: at 0.1 µM.
For experiment [11] the target is unchanged. Particulars: at 1 µM.
The target in experiment [12] is Calcium/calmodulin-dependent protein kinase type II subunit delta (Homo sapiens) (UniProt Q13557). Particulars: at 0.1 µM.
Experiment [13] has the same target. Particulars: at 1 µM.
Experiment [14] deals with T4, Calcium/calmodulin-dependent protein kinase type IV (Homo sapiens) (UniProt Q16566).
T4 sequence (whole entry): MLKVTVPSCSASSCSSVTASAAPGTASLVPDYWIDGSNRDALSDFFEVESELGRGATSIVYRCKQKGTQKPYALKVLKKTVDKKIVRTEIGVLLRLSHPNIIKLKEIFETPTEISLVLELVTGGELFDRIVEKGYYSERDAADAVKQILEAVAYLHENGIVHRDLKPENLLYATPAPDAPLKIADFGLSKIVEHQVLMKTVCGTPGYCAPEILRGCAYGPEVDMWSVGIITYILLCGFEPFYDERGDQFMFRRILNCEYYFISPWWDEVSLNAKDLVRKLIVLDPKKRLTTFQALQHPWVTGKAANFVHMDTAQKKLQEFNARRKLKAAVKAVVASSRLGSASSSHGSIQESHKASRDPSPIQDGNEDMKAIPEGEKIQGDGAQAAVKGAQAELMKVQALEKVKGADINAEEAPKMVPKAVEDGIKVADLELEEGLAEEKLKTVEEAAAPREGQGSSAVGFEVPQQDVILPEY
Particulars: at 0.1 µM.

Experiment [15] addresses T4, Calcium/calmodulin-dependent protein kinase type IV (Homo sapiens). Particulars: at 1 µM.
Experiment [16] concerns the target T5, Serine/threonine-protein kinase Chk1 (Homo sapiens) (UniProt O14757).
T5 sequence (whole entry): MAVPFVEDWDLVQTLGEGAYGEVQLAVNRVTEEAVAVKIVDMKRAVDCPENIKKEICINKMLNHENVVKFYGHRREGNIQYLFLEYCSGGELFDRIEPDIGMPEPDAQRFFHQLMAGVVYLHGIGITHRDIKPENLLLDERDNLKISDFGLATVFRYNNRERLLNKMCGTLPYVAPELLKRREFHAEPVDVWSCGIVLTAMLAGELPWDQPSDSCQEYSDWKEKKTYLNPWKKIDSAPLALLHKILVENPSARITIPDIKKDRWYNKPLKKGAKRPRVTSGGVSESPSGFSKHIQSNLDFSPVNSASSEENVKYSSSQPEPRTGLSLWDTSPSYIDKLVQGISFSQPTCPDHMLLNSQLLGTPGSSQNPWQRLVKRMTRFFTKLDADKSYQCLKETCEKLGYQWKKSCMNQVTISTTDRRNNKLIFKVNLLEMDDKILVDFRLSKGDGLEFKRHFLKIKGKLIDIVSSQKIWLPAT
The note with it: at 0.1 µM.

The target in experiment [17] is T5, Serine/threonine-protein kinase Chk1 (Homo sapiens). Particulars: at 1 µM.
Experiment [18] addresses Serine/threonine-protein kinase Chk2 (Homo sapiens) (UniProt O96017). The note with it: at 0.1 µM.
For experiment [19] the target is unchanged. The note with it: at 1 µM.
For experiment [20], the target named is Death-associated protein kinase 1 (Homo sapiens) (UniProt P53355). Particulars: at 0.1 µM.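 Note: reported figure is the mean inhibition of DAPK1.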

Each structure is given as a SMILES string.

Chain of 5'-AMP-activated protein kinase catalytic subunit alpha-2 (Homo sapiens) (P54646 whole entry, looked up): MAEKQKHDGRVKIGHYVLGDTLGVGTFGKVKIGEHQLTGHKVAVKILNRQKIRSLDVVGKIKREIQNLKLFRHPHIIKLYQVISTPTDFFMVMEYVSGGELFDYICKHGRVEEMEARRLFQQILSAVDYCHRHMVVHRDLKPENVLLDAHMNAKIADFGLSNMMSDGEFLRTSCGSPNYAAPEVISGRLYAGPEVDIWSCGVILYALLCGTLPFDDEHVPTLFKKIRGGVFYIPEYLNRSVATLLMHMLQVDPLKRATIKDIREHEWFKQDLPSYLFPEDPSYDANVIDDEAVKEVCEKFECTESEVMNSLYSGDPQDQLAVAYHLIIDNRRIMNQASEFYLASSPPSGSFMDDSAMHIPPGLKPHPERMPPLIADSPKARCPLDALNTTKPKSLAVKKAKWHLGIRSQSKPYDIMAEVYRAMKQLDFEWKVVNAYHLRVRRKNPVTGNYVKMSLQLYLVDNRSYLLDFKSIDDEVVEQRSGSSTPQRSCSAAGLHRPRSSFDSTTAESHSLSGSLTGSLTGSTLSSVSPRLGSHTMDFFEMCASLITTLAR
Chain of Calcium/calmodulin-dependent protein kinase type II subunit delta (Homo sapiens) (Q13557 whole entry): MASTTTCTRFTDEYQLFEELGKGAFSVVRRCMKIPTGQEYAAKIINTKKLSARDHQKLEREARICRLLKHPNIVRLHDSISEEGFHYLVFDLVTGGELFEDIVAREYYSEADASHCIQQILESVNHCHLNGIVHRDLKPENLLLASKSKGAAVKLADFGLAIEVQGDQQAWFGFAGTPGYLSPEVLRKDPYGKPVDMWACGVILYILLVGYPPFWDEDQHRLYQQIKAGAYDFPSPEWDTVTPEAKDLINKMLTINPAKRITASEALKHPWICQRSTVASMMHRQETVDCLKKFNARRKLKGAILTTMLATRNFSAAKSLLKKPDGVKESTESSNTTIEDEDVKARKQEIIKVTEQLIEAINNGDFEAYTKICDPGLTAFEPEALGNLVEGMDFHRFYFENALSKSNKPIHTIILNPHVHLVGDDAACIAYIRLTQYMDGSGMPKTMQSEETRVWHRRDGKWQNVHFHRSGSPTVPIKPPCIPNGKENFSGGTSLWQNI
Chain of Calcium/calmodulin-dependent protein kinase type II subunit alpha (Homo sapiens) (Q9UQM7 whole entry): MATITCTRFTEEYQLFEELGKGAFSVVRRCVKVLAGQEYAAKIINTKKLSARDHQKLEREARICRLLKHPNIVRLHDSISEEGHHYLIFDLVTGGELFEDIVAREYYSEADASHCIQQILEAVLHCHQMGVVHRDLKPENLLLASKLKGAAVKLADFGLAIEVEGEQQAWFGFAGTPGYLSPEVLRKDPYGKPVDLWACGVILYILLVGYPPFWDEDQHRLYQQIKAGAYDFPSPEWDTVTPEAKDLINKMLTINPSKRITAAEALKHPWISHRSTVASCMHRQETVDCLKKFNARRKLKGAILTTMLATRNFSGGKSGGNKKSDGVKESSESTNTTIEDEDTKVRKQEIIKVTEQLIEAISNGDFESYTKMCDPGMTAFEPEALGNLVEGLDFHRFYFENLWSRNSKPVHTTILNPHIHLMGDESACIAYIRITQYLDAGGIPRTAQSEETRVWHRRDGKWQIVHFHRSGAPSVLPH
Chain of Serine/threonine-protein kinase Chk2 (Homo sapiens) (O96017 whole entry): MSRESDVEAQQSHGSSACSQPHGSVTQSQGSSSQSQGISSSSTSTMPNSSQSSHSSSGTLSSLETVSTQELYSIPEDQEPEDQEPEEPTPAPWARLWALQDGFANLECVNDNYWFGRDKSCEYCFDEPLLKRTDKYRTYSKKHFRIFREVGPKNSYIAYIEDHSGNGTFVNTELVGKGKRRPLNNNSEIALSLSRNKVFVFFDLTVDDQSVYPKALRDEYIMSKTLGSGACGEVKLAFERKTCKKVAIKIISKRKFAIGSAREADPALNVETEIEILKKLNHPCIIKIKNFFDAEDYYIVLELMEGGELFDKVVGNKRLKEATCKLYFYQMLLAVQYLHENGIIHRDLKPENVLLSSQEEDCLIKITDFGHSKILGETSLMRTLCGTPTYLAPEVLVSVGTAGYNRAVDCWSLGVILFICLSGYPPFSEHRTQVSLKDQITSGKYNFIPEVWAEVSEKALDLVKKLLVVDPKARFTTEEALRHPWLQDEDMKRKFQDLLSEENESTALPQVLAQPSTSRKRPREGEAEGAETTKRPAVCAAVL
Chain of Death-associated protein kinase 1 (Homo sapiens) (P53355 whole entry, looked up): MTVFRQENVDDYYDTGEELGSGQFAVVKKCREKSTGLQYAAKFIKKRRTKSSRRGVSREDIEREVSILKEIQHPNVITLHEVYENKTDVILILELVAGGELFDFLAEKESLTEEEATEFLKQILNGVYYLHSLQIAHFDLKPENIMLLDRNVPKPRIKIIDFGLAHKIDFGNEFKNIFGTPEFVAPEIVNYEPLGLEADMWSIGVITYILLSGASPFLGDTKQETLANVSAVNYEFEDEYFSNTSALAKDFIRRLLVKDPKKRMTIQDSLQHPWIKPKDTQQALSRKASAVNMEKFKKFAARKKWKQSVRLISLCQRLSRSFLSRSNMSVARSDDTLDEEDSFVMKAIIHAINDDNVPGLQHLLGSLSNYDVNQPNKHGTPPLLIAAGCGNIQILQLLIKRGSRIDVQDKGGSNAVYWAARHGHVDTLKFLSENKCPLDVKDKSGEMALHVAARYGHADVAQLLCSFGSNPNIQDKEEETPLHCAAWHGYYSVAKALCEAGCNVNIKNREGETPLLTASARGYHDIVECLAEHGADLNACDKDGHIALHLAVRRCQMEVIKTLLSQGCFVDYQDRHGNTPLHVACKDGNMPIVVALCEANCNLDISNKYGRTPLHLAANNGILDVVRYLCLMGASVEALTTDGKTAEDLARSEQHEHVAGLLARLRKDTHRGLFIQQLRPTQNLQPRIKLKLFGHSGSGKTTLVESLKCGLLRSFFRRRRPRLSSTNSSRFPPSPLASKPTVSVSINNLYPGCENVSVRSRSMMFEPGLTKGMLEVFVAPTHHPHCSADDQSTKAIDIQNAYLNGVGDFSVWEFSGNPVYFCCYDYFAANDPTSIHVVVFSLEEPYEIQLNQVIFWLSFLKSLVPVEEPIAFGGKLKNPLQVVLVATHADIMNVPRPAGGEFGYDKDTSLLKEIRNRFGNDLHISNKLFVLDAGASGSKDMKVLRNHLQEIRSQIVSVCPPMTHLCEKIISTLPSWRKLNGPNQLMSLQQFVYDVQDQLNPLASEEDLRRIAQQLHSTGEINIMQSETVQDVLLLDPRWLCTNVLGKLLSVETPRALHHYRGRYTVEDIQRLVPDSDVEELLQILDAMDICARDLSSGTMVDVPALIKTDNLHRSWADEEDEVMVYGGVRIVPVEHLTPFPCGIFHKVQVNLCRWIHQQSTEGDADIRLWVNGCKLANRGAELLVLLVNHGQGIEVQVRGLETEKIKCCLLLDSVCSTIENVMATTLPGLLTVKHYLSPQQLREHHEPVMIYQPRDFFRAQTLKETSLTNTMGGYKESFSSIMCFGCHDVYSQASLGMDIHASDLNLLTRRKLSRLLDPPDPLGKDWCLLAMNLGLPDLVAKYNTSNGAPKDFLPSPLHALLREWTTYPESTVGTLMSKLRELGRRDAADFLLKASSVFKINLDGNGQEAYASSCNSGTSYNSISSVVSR
Chain of Calcium/calmodulin-dependent protein kinase type 1D (Homo sapiens) (Q8IU85 whole entry, looked up): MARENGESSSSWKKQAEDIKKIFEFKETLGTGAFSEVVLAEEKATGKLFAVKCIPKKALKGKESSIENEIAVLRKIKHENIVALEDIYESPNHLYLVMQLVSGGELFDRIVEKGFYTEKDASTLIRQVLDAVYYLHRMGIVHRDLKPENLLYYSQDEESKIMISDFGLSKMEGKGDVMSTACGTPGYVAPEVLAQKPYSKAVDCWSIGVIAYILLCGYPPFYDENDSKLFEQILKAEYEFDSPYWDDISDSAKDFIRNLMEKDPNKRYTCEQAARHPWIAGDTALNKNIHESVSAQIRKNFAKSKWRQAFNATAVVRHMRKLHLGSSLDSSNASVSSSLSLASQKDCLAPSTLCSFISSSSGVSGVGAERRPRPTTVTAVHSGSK

As usually defined, the inhibition is the drop in the measured response relative to a control, in per cent. On to `COc1cc2ncn(-c3cc(OCc4cccs4)c(C(N)=O)s3)c2cc1OC`, for which the inhibition in experiment [1] is 5.5%; in [2] it was 20.1%; in experiment [3], 63.2%; in experiment [4], 9%; in [5], 50%; in [6] it was 16.6%. Also, the inhibition is 60.6% in experiment [7]; 0.15% in [8]; 0.12% in experiment [9]; 2.87% in [10]; 1.67% in experiment [11]; 0.52% in [12]. In addition, the inhibition in [13] was 2.97%; in experiment [14] it was -3.4%; in [15] it was -4.06%; in experiment [16] it was 1.35%; in experiment [17], 3.75%; in experiment [18], 2.01%. In addition, the inhibition in experiment [19] was 5.81%; in experiment [20], 0.06%.

For the compound `Cc1ccc(C(=O)NC2CCC2)cc1-c1ccc(C(=O)NCC2CC2)cc1`, the inhibition in experiment [1] amounted to 0.57%; in experiment [2] it was 0.27%; in [3], 5.25%; in experiment [4], 1.77%; in [5], 3.1%; in [6] it was 1.53%. Moreover, the inhibition is 4.25% in [7]; 0.09% in experiment [8]; 2.93% in experiment [9]; 3.06% in experiment [10]; 2.38% in experiment [11]; 1.89% in [12]. The inhibition in [13] was 1.44%; in experiment [14] it was 0.4%; in experiment [15], 0.59%; in experiment [16] it was 2.53%; in experiment [17], 2.39%; in [18] it was 1.83%. Moreover, the inhibition in [19] came out at 3.06%; in [20], 2.9%.

For the compound `COc1cc(Nc2ncc3c(C)nc(-c4cccc(C(F)(F)F)c4)n3n2)cc(OC)c1OC`, the inhibition in [1] came to 25%; in experiment [2], 35.4%; in experiment [3], 65.3%; in [4] it was 4.57%; in experiment [5], 7.57%; in [6], 5.62%. Moreover, the inhibition in experiment [7] is 9.19%; in [8], -1.94%; in experiment [9], -0.82%; in [10], 2.25%; in experiment [11] it was 2%; in experiment [12], 3.19%. The inhibition was 5.08% in experiment [13]; -2% in experiment [14]; -3.22% in [15]; 1.23% in experiment [16]; 5.15% in experiment [17]; 6.47% in experiment [18]. In addition, the inhibition is 9.62% in [19] and -0.52% in experiment [20].

Take `COC(=O)Nc1nc2ccc(Sc3ccc(NC(=O)Nc4cc(C(F)(F)F)ccc4F)cc3)cc2[nH]1`: the inhibition in [1] is 1.29%; in experiment [2], 3.62%; in experiment [3] it was -4.85%; in experiment [4], -1.14%; in experiment [5] it was 0.16%; in experiment [6] it was -0.46%. Further, the inhibition amounted to 1.01% in experiment [7]; 0.9% in experiment [8]; 0.37% in experiment [9]; 3% in experiment [10]; 4.35% in experiment [11]; 1.39% in [12]. Also, the inhibition was 2.79% in experiment [13]; 0.44% in experiment [14]; 1.75% in experiment [15]; 2.81% in experiment [16]; 1.17% in experiment [17]; -0.98% in [18]. Besides, the values for the inhibition in experiment [19] and in [20] were 0.37% and 3.64%, respectively.

For `NS(=O)(=O)c1ccc(Nc2cc(-c3ccc(O)c(F)c3)n[nH]2)cc1`, the inhibition in experiment [1] was 8.67%; in [2] it was 2.73%; in [3] it was 11%; in experiment [4], 0.57%; in [5], 10.9%; in experiment [6], 2.75%. Moreover, the inhibition in experiment [7] is 16.7%; in experiment [8], -0.17%; in experiment [9], 0.78%; in experiment [10], -4.96%; in experiment [11], -4.72%; in experiment [12], -3.72%. Besides, the inhibition was 1.69% in experiment [13]; 0.82% in experiment [14]; 0.53% in experiment [15]; -5.01% in experiment [16]; 8.18% in experiment [17]; -1.68% in [18]. Further, the figures for the inhibition in [19] and in [20] were 3.93% and -2.1%, respectively.

Take `CN(C)c1ccc2c(c1)/C(=C/Nc1ccc(S(N)(=O)=O)cc1)C(=O)N2`: the inhibition in [1] stood at 26.8%; in experiment [2], 39.5%; in [3] it was 55.6%; in [4], 11.3%; in experiment [5] it was 42.7%; in experiment [6] it was 18.5%. The inhibition in [7] turned out to be 54.2%; in experiment [8], 0.43%; in experiment [9] it was 4.29%; in experiment [10], 3.79%; in [11], 3.56%; in [12], 2.54%. Moreover, the inhibition in [13] worked out at 15%; in experiment [14], 0.96%; in [15], 0.42%; in [16], 8.69%; in [17] it was 34.9%; in [18], 1.42%. The inhibition in [19] turned out to be 10.6%; in experiment [20], 1.57%.
